# PubChem BioAssay AID1159580 (chemical genetic matrix, 2015)
# Where “and” joins values, the source holds several entries; their conditions need not be identical. Identical values can stand only once. Hit rate of the full screen: of about 5,500 compounds, about 2,000 (36%) were called active. Another 18% or so got no clear call; they are omitted. The list shows a part of the results. Values without a mark were called inactive. No stated cut-off is given here; in the data, active means normalized growth mostly below about 0.91 (no sharp cut-off); inconclusive means no clear call, values can overlap the other calls; inactive means mostly above about 0.92.
# Experiment: chemical genetic growth profiling, strain panel (AID 1159580);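 further: tested at 20 µM; growth read once vehicle control cultures reached saturation at 30 °C; 1 = growth at the plate median or of vehicle wells; lower values mean less growth of the strain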
# Conditions: growth OD
compound,measurement,setting,value
O=c1[nH]c2cc(Cl)c(Cl)cc2[nH]c1=O,normalized growth,"S. cerevisiae deletion strains, locus YJR075W, strain HOC1, active compounds read low",1 and 1.01
same,normalized growth,"S. cerevisiae deletion strains, locus YKL009W, strain mrt4, active compounds read low",1.02
same,normalized growth,"S. cerevisiae deletion strains, locus YKL068W, active compounds read low",1.02
same,normalized growth,"S. cerevisiae deletion strains, locus YKL085W, strain MDH1 (second series), active compounds read low",1.01
same,normalized growth,"S. cerevisiae deletion strains, locus YKL085W, strain MDH1, active compounds read low",1.01
same,normalized growth,"S. cerevisiae deletion strains, locus YKL160W, strain elf1, active compounds read low",0.988
same,normalized growth,"S. cerevisiae deletion strains, locus YKL190W, strain CNB1, active compounds read low",1.01
same,normalized growth,"S. cerevisiae deletion strains, locus YKR001C, strain vps1, active compounds read low",1.05
same,normalized growth,"S. cerevisiae deletion strains, locus YKR026C, strain gcn3, active compounds read low",0.989
same,normalized growth,"S. cerevisiae deletion strains, locus YKR091W, strain srl3, active compounds read low",0.987
same,normalized growth,"S. cerevisiae deletion strains, locus YLL001W, strain dnm1, active compounds read low",0.992
same,normalized growth,"S. cerevisiae deletion strains, locus YLL026W, active compounds read low",0.988
same,normalized growth,"S. cerevisiae deletion strains, locus YLL041C, strain sdh2, active compounds read low",0.995
same,normalized growth,"S. cerevisiae deletion strains, locus YLR027C, strain aat2, active compounds read low",0.957
same,normalized growth,"S. cerevisiae deletion strains, locus YLR039C, strain RIC1, active compounds read low",1.04
same,normalized growth,"S. cerevisiae deletion strains, locus YLR058C, strain SHM2, active compounds read low",1.01
same,normalized growth,"S. cerevisiae deletion strains, locus YLR102C, strain apc9, active compounds read low",1.02
same,normalized growth,"S. cerevisiae deletion strains, locus YLR221C, strain rsa3, active compounds read low",0.955
same,normalized growth,"S. cerevisiae deletion strains, locus YLR258W, strain gsy2, active compounds read low",0.99
same,normalized growth,"S. cerevisiae deletion strains, locus YLR262C, strain YPT6 (second series), active compounds read low",0.989
same,normalized growth,"S. cerevisiae deletion strains, locus YLR262C, strain YPT6, active compounds read low",1.04
same,normalized growth,"S. cerevisiae deletion strains, locus YLR268W, strain sec22, active compounds read low",1.03
same,normalized growth,"S. cerevisiae deletion strains, locus YLR320W, strain mms22, active compounds read low",0.963
same,normalized growth,"S. cerevisiae deletion strains, locus YLR330W, strain CHS5, active compounds read low",0.894 (active)
same,normalized growth,"S. cerevisiae deletion strains, locus YLR342W, strain FKS1 (second series), active compounds read low",0.99
same,normalized growth,"S. cerevisiae deletion strains, locus YLR342W, strain FKS1, active compounds read low",0.988
same,normalized growth,"S. cerevisiae deletion strains, locus YLR357W, strain rsc2, active compounds read low",0.984
same,normalized growth,"S. cerevisiae deletion strains, locus YLR370C, strain arc18, active compounds read low",0.995
same,normalized growth,"S. cerevisiae deletion strains, locus YLR371W, strain rom2, active compounds read low",1.03
same,normalized growth,"S. cerevisiae deletion strains, locus YLR384C, strain iki3, active compounds read low",1.01
same,normalized growth,"S. cerevisiae deletion strains, locus YLR418C, strain cdc73, active compounds read low",1.07
same,normalized growth,"S. cerevisiae deletion strains, locus YML016C, strain PPZ1, active compounds read low",1.01
same,normalized growth,"S. cerevisiae deletion strains, locus YML032C, strain rad52, active compounds read low",1.04
same,normalized growth,"S. cerevisiae deletion strains, locus YML120C, strain ndi1, active compounds read low",1.02
same,normalized growth,"S. cerevisiae deletion strains, locus YML124C, strain tub3, active compounds read low",1.02
same,normalized growth,"S. cerevisiae deletion strains, locus YMR058W, strain fet3, active compounds read low",0.994
same,normalized growth,"S. cerevisiae deletion strains, locus YMR078C, strain ctf18, active compounds read low",1.03
same,normalized growth,"S. cerevisiae deletion strains, locus YMR125W, strain sto1, active compounds read low",0.994
same,normalized growth,"S. cerevisiae deletion strains, locus YMR129W, active compounds read low",1.01
same,normalized growth,"S. cerevisiae deletion strains, locus YMR205C, strain PFK2, active compounds read low",0.974
same,normalized growth,"S. cerevisiae deletion strains, locus YMR223W, strain ubp8, active compounds read low",1.03
same,normalized growth,"S. cerevisiae deletion strains, locus YMR231W, strain pep5, active compounds read low",0.996
same,normalized growth,"S. cerevisiae deletion strains, locus YMR263W, strain SAP30, active compounds read low",1
same,normalized growth,"S. cerevisiae deletion strains, locus YMR307W, strain GAS1, active compounds read low",1.03 and 1.01
same,normalized growth,"S. cerevisiae deletion strains, locus YNL067W, strain RPL9B, active compounds read low",1.01
same,normalized growth,"S. cerevisiae deletion strains, locus YNL071W, strain lat1, active compounds read low",0.999
same,normalized growth,"S. cerevisiae deletion strains, locus YNL128W, strain TEP1, active compounds read low",1.02
same,normalized growth,"S. cerevisiae deletion strains, locus YNL153C, strain GIM3, active compounds read low",1.01
same,normalized growth,"S. cerevisiae deletion strains, locus YNL175C, strain NOP13, active compounds read low",0.996
same,normalized growth,"S. cerevisiae deletion strains, locus YNL197C, strain WHI3, active compounds read low",0.975
same,normalized growth,"S. cerevisiae deletion strains, locus YNL209W, strain ssb2, active compounds read low",1
same,normalized growth,"S. cerevisiae deletion strains, locus YNL224C, strain SQS1, active compounds read low",1
same,normalized growth,"S. cerevisiae deletion strains, locus YNL233W, strain BNI4, active compounds read low",1
same,normalized growth,"S. cerevisiae deletion strains, locus YNL248C, strain rpa49, active compounds read low",1.01
same,normalized growth,"S. cerevisiae deletion strains, locus YNL250W, strain rad50, active compounds read low",1.03
same,normalized growth,"S. cerevisiae deletion strains, locus YNL271C, strain bni1, active compounds read low",1.04
same,normalized growth,"S. cerevisiae deletion strains, locus YNL298W, strain CLA4, active compounds read low",1.03
same,normalized growth,"S. cerevisiae deletion strains, locus YNL307C, strain MCK1, active compounds read low",1.04
same,normalized growth,"S. cerevisiae deletion strains, locus YNL322C, strain KRE1 (second series), active compounds read low",0.985
same,normalized growth,"S. cerevisiae deletion strains, locus YNL322C, strain KRE1, active compounds read low",1
same,normalized growth,"S. cerevisiae deletion strains, locus YNR049C, strain mso1, active compounds read low",0.992
same,normalized growth,"S. cerevisiae deletion strains, locus YNR052C, strain pop2, active compounds read low",1.03
same,normalized growth,"S. cerevisiae deletion strains, locus YOL006C, strain TOP1, active compounds read low",1.05
same,normalized growth,"S. cerevisiae deletion strains, locus YOL012C, strain htz1",1.66
same,normalized growth,"S. cerevisiae deletion strains, locus YOL147C, strain pex11, active compounds read low",1.03
same,normalized growth,"S. cerevisiae deletion strains, locus YOR001W, strain rrp6, active compounds read low",0.959
same,normalized growth,"S. cerevisiae deletion strains, locus YOR061W, strain CKA2, active compounds read low",1.02
same,normalized growth,"S. cerevisiae deletion strains, locus YOR069W, strain VPS5, active compounds read low",1.01
same,normalized growth,"S. cerevisiae deletion strains, locus YOR070C, strain gyp1, active compounds read low",0.97
same,normalized growth,"S. cerevisiae deletion strains, locus YOR080W, strain dia2, active compounds read low",0.983
same,normalized growth,"S. cerevisiae deletion strains, locus YOR083W, strain WHI5 (second series), active compounds read low",0.984
same,normalized growth,"S. cerevisiae deletion strains, locus YOR083W, strain WHI5, active compounds read low",0.982
same,normalized growth,"S. cerevisiae deletion strains, locus YOR106W, strain vam3, active compounds read low",1.01
same,normalized growth,"S. cerevisiae deletion strains, locus YOR136W, strain idh2, active compounds read low",1.04
same,normalized growth,"S. cerevisiae deletion strains, locus YOR144C, strain elg1, active compounds read low",1.02
same,normalized growth,"S. cerevisiae deletion strains, locus YOR184W, strain ser1, active compounds read low",1.03
same,normalized growth,"S. cerevisiae deletion strains, locus YOR265W, strain rbl2, active compounds read low",0.987
same,normalized growth,"S. cerevisiae deletion strains, locus YOR270C, strain vph1, active compounds read low",0.96
same,normalized growth,"S. cerevisiae deletion strains, locus YOR290C, strain snf2, active compounds read low",0.971
same,normalized growth,"S. cerevisiae deletion strains, locus YOR316C, strain cot1, active compounds read low",1.02
same,normalized growth,"S. cerevisiae deletion strains, locus YPL051W, strain arl3, active compounds read low",0.961
same,normalized growth,"S. cerevisiae deletion strains, locus YPL055C, strain LGE1, active compounds read low",1.02
same,normalized growth,"S. cerevisiae deletion strains, locus YPL078C, strain atp4, active compounds read low",0.997
same,normalized growth,"S. cerevisiae deletion strains, locus YPL106C, strain sse1, active compounds read low",0.97
same,normalized growth,"S. cerevisiae deletion strains, locus YPL240C, strain hsp82, active compounds read low",0.988
same,normalized growth,"S. cerevisiae deletion strains, locus YPL241C, strain CIN2, active compounds read low",1.01
same,normalized growth,"S. cerevisiae deletion strains, locus YPR119W, strain clb2, active compounds read low",1.03
same,normalized growth,"S. cerevisiae deletion strains, locus YPR141C, strain kar3, active compounds read low",1.03
same,normalized growth,"S. cerevisiae deletion strains, locus YPR163C, strain tif3, active compounds read low",1.04
same,normalized growth,"S. cerevisiae deletion strains, locus YPR167C, strain met16, active compounds read low",1.02
same,normalized growth,"S. cerevisiae deletion strains, strain wtn01, active compounds read low",1.02
same,normalized growth,"S. cerevisiae strains, strain wild type, active compounds read low",1.01
